Experimental data from PubChem BioAssay (NCATS).
Records with an inconclusive call do not appear. Entries that show only a call come without a potency. Calls of active or inactive are those of the source. Calls come from the whole dose curve.

Key:
[1] = Primary qHTS for Huh7 cytotoxicity: counterscreen for inhibitors of MERS-S pseudotyped particle cell entry (AID 1479147)
[2] = Primary qHTS for Vero E6 cytotoxicity: counterscreen for inhibitors of SARS-S pseudo-typed particle cell entry (AID 1479150)
[3] = Primary qHTS for inhibitors of MERS-S pseudo-typed particle cell entry (AID 1479149); note: nearly all actives have a fitted effect of over 60% in size; note: potency is the fitted concentration of half-maximal effect
[4] = Confirmatory qHTS for VERO E6 Cytotoxicity Assay: Counterscreen for SARS-CoV-2 CPE Assay (AID 1508605); note: series mostly up to about 20 µM; nearly all actives have a fitted effect of over 60% in size
[5] = Confirmatory qHTS for activators (rescue) of SARS-CoV-2 Cytopathic Effect (CPE) (AID 1508606); note: potency is the fitted concentration of half-maximal effect; nearly all actives have a fitted effect of over 70% in size

**Q.** For `COc1ccc2c(c1)c(CC(=O)O)c(C)n2C(=O)c1ccc(Cl)cc1`, which Potency [1] is on record?
**A.** The Potency was “inactive”.

**Q.** And the Potency [2]?
**A.** Its Potency is “inactive”.

**Q.** With `O=C(Nc1ccccc1)OCC(CN1CCCCC1)OC(=O)Nc1ccccc1` (stereo unspecified) as the molecule, how does the Potency [1] read?
**A.** Its Potency is “inactive”.

**Q.** And the Potency [2]?
**A.** Its Potency is “inactive”.

**Q.** What does the source list for `N#C/C(=C1/SC[C@@H](c2ccc(Cl)cc2Cl)S1)n1ccnc1`?
**A.** Potency [1]: inactive; Potency [2]: inactive

**Q.** With `COc1cc(N)c(Cl)cc1C(=O)NC1CCN(Cc2ccccc2)CC1` as the molecule, how does the Potency [1] read?
**A.** The Potency was “inactive”.

**Q.** And the Potency [2]?
**A.** Its Potency is “inactive”.

**Q.** For `CN(C)[C@@H](CCOc1cccc2ccccc12)c1ccccc1`, which Potency [1] is on record?
**A.** Its Potency is “inactive”.

**Q.** What about the Potency [3] of the same molecule?
**A.** The Potency was 20 µM (active).

**Q.** What about the Potency [2] of the same molecule?
**A.** Its Potency is “inactive”.

**Q.** And the Potency [4]?
**A.** Its Potency is “inactive”.

**Q.** And the Potency [5]?
**A.** The Potency was 10 µM (active).

**Q.** With `CCOC(CN1CCN(CC(C)C(=O)c2ccccc2)CC1)c1ccccc1` (stereo unspecified) as the molecule, how does the Potency [1] read?
**A.** Its Potency is “inactive”.

**Q.** And the Potency [3]?
**A.** Its Potency is “inactive”.

**Q.** And the Potency [2]?
**A.** Its Potency is “inactive”.

**Q.** Which results are given for `CN1CCC(=C2c3ccccc3CCc3sccc32)CC1`?
**A.** Potency [1]: inactive; Potency [3]: 10 µM (active); Potency [2]: inactive; Potency [4]: inactive; Potency [5]: 11.2 µM (active)

**Q.** Which Potency [1] does the source give for `CCCCCOc1ccccc1/C(=C\SC)n1ccnc1` here?
**A.** The Potency was “inactive”.

**Q.** What about the Potency [2] of the same molecule?
**A.** The Potency was “inactive”.

**Q.** Which Potency [1] does the source give for `CN1CC(=O)N2[C@H](c3ccc4c(c3)OCO4)c3[nH]c4ccccc4c3C[C@@H]2C1=O` here?
**A.** Its Potency is “inactive”.

**Q.** What about the Potency [2] of the same molecule?
**A.** The Potency was “inactive”.

**Q.** What does the source list for `CC(Oc1c(Cl)cccc1Cl)C1=NCCN1` (stereo unspecified)?
**A.** Potency [1]: inactive; Potency [3]: inactive; Potency [2]: inactive

**Q.** For `COc1cc(NS(=O)(=O)c2ccc(N)cc2)ncn1`, which Potency [1] is on record?
**A.** The Potency was “inactive”.

**Q.** What about the Potency [3] of the same molecule?
**A.** Its Potency is “inactive”.

**Q.** And the Potency [2]?
**A.** The Potency was “inactive”.

**Q.** With `O=C(NCC1CN(c2ccc(N3CCOCC3=O)cc2)C(=O)O1)c1ccc(Cl)s1` (stereo unspecified) as the molecule, how does the Potency [1] read?
**A.** Its Potency is “inactive”.

**Q.** And the Potency [2]?
**A.** Its Potency is “inactive”.

**Q.** With `Nc1c(NC/C=C\COc2cc(CN3CCCCC3)ccn2)c(=O)c1=O` as the molecule, how does the Potency [1] read?
**A.** The Potency was “inactive”.

**Q.** What about the Potency [3] of the same molecule?
**A.** The Potency was “inactive”.

**Q.** And the Potency [2]?
**A.** The Potency was “inactive”.

**Q.** Which Potency [1] does the source give for `Clc1ccc(C(Cn2ccnc2)OCc2ccsc2Cl)c(Cl)c1` (stereo unspecified) here?
**A.** Its Potency is “inactive”.

**Q.** What about the Potency [2] of the same molecule?
**A.** The Potency was “inactive”.

**Q.** Which Potency [1] does the source give for `COC(=O)[C@H]1[C@H]2C[C@@H]3c4[nH]c5cc(OC)ccc5c4CCN3C[C@H]2C[C@@H](OC(=O)/C=C/c2ccc(O)c(OC)c2)[C@@H]1OC` here?
**A.** The Potency was “inactive”.

**Q.** And the Potency [2]?
**A.** Its Potency is “inactive”.

**Q.** What about the Potency [4] of the same molecule?
**A.** Its Potency is “inactive”.

**Q.** And the Potency [5]?
**A.** The Potency was 12.6 µM (active).

**Q.** With `Clc1ccc(C(Cn2ccnc2)OCc2c(Cl)cccc2Cl)c(Cl)c1` (stereo unspecified) as the molecule, how does the Potency [1] read?
**A.** Its Potency is “inactive”.

**Q.** And the Potency [2]?
**A.** The Potency was “inactive”.

**Q.** Which results are given for `NS(=O)(=O)c1cc2c(cc1Cl)NCNS2(=O)=O`?
**A.** Potency [1]: inactive; Potency [2]: inactive

**Q.** With `CN(C)CCCN1c2ccccc2Sc2ccccc21` as the molecule, how does the Potency [1] read?
**A.** The Potency was “inactive”.

**Q.** What about the Potency [2] of the same molecule?
**A.** Its Potency is “inactive”.

**Q.** What about the Potency [4] of the same molecule?
**A.** Its Potency is “inactive”.

**Q.** Which results are given for `CCCOC(C(=O)OC1CCN(C)CC1)(c1ccccc1)c1ccccc1`?
**A.** Potency [1]: inactive; Potency [2]: inactive; Potency [4]: inactive

**Q.** Which results are given for `C=C1C(=C/C=C2\CCC[C@]3(C)[C@@H]([C@H](C)/C=C/[C@@H](O)C4CC4)CC[C@@H]23)C[C@@H](O)C[C@@H]1O`?
**A.** Potency [1]: inactive; Potency [2]: inactive

**Q.** For `OCCN1CCN(CCCN2c3ccccc3C=Cc3ccccc32)CC1`, which Potency [1] is on record?
**A.** Its Potency is “inactive”.

**Q.** And the Potency [2]?
**A.** Its Potency is “inactive”.

**Q.** Which results are given for `CN1CCC(OC(c2ccccc2)c2ccccc2)CC1`?
**A.** Potency [1]: inactive; Potency [2]: inactive

**Q.** With `CN(C)CCCOc1nn(Cc2ccccc2)c2ccccc12` as the molecule, how does the Potency [1] read?
**A.** Its Potency is “inactive”.

**Q.** What about the Potency [2] of the same molecule?
**A.** Its Potency is “inactive”.

**Q.** Which Potency [1] does the source give for `CN(C)CCOC1=Cc2ccccc2Sc2ccc(Cl)cc21` here?
**A.** The Potency was “inactive”.

**Q.** What about the Potency [2] of the same molecule?
**A.** The Potency was “inactive”.

**Q.** With `Cc1ccc(Cl)c(OCC(O)CNC(C)(C)C)c1` (stereo unspecified) as the molecule, how does the Potency [1] read?
**A.** Its Potency is “inactive”.

**Q.** And the Potency [2]?
**A.** The Potency was “inactive”.

**Q.** Which Potency [1] does the source give for `CCN(CC)CCOCCOC(=O)C1(c2ccccc2)CCCC1` here?
**A.** The Potency was “inactive”.

**Q.** What about the Potency [2] of the same molecule?
**A.** Its Potency is “inactive”.

**Q.** For `CCCCc1cc2ccccc2c(OCCN(C)C)n1`, which Potency [1] is on record?
**A.** Its Potency is “inactive”.

**Q.** And the Potency [2]?
**A.** The Potency was “inactive”.

**Q.** Which Potency [1] does the source give for `CC(=O)O[C@]1(C(C)=O)CC[C@H]2[C@@H]3C=C(Cl)C4=CC(=O)CC[C@]4(C)[C@H]3CC[C@@]21C` here?
**A.** Its Potency is “inactive”.

**Q.** And the Potency [2]?
**A.** Its Potency is “inactive”.

**Q.** With `COC(=O)C1=C(C)NC(C)=C(C(=O)OCCN2CCN(C(c3ccccc3)c3ccccc3)CC2)C1c1cccc([N+](=O)[O-])c1` (stereo unspecified) as the molecule, how does the Potency [1] read?
**A.** The Potency was “inactive”.

**Q.** What about the Potency [2] of the same molecule?
**A.** Its Potency is “inactive”.

**Q.** For `CCN(CC)CCOC(=O)C1(c2ccccc2)CCCC1`, which Potency [1] is on record?
**A.** The Potency was “inactive”.

**Q.** And the Potency [2]?
**A.** The Potency was “inactive”.

**Q.** With `CC(=O)c1ccc2c(c1)N(CCCN(C)C)c1ccccc1S2` as the molecule, how does the Potency [1] read?
**A.** The Potency was “inactive”.

**Q.** And the Potency [2]?
**A.** Its Potency is “inactive”.

**Q.** With `COc1ccccc1N1CCN(CC(O)COc2cccc3ccccc23)CC1` (stereo unspecified) as the molecule, how does the Potency [1] read?
**A.** Its Potency is “inactive”.

**Q.** And the Potency [2]?
**A.** The Potency was “inactive”.

**Q.** With `O=C(c1ccc(F)cc1)C1CCN(CCn2c(=O)[nH]c3ccccc3c2=O)CC1` as the molecule, how does the Potency [1] read?
**A.** Its Potency is “inactive”.

**Q.** What about the Potency [2] of the same molecule?
**A.** Its Potency is “inactive”.

**Q.** Which Potency [1] does the source give for `CCCCCCCCCCCCCCCCCCOCC(O)CO` (stereo unspecified) here?
**A.** The Potency was “inactive”.

**Q.** And the Potency [2]?
**A.** The Potency was “inactive”.

**Q.** With `COc1ccc(CN2CCN(C(c3ccc(F)cc3)c3ccc(F)cc3)CC2)c(OC)c1OC` as the molecule, how does the Potency [1] read?
**A.** Its Potency is “inactive”.

**Q.** And the Potency [2]?
**A.** Its Potency is “inactive”.

**Q.** With `O[C@@H](COc1cccc2ncccc12)CN1CCN(C2c3ccccc3[C@@H]3[C@H](c4ccccc42)C3(F)F)CC1` (stereo partly specified) as the molecule, how does the Potency [1] read?
**A.** Its Potency is “inactive”.

**Q.** What about the Potency [2] of the same molecule?
**A.** Its Potency is “inactive”.

**Q.** Which results are given for `COC(=O)C1=C(C)NC(C)=C(C(=O)OC(C)(C)CN(C)CCC(c2ccccc2)c2ccccc2)C1c1cccc([N+](=O)[O-])c1` (stereo unspecified)?
**A.** Potency [1]: inactive; Potency [2]: inactive

**Q.** Which Potency [1] does the source give for `Clc1ccc2c(c1)CCc1cccnc1C2=C1CCNCC1` here?
**A.** Its Potency is “inactive”.

**Q.** What about the Potency [2] of the same molecule?
**A.** Its Potency is “inactive”.

**Q.** And the Potency [4]?
**A.** Its Potency is “inactive”.
